From PubChem BioAssay (Tox21)
Inconclusive results are not listed. Active and inactive are the calls of the source. Unless noted, calls follow the shape of the dose curve; as a rule, active = well fitted curve in the direction sought with a large enough effect in the repeat runs; inconclusive = weak or mixed curves; inactive = no such curve, though single readings can be large; an effect the other way counts as inactive or inconclusive.

Assays:
[1] = qHTS assay to identify small molecule antagonists of the estrogen related receptor (ERR) signaling pathway - cell viability counter screen (AID 1224818);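 also: series mostly up to about 46 µM; viability measured after 17.5 h of compound exposure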
Method in brief: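 Cells carrying the ERR pathway reporter were seeded and incubated for 6 hours before compound addition. After a 17.5-hour exposure at 37 C, live-cell protease activity was measured by CellTiter-Fluor fluorescence following 30 minutes of incubation.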

[2] = qHTS assay to identify small molecule agonists of the estrogen related receptor (ERR) signaling pathway (AID 1224820)
Method in brief: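 Quantitative HTS of the LOPAC library used NTP ERR reporter cells treated 18 h at 37 C. Signal is luminescence after One-Glo addition and a 30 min room-temperature incubation.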

[3] = tested on: estrogen-related receptor alpha (ERRalpha) with PGC-1alpha coactivator, human; test: qHTS assay to identify small molecule antagonists of the estrogen related receptor signaling pathway with the pleiotropic PPARgamma coactivator (PGC) (AID 1224821; calls by dose curve;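 also: series mostly up to about 46 µM; lower luminescence signal means antagonism of PGC/ERR signalling; nearly all actives have a fitted effect of over 50% in size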)
Method in brief: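 Quantitative HTS for antagonism: PGC/ERR cells received compounds after 6 h attachment and were incubated 18 h at 37 C, with luminescence (One-Glo) as the endpoint.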

[4] = qHTS assay to identify small molecule antagonists of the estrogen related receptor signaling pathway with the pleiotropic PPARgamma coactivator (PGC) cell viability counter screen (AID 1224822;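 also: series mostly up to about 46 µM; viability read after 17.5 h compound exposure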)
Method in brief: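 Seed PGC/ERR cells (2,000/well); incubate 6 h at 37 C/5% CO2; pin-transfer compounds in DMSO; incubate 17.5 h at 37 C; add CellTiter-Fluor; after 30 min read fluorescence.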

[5] = qHTS assay to identify small molecule agonists of the estrogen related receptor signaling pathway with the pleiotropic PPARgamma coactivator (PGC) (AID 1224823)
Method in brief: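 Cell-based luciferase assay in the NTP-supplied PGC/ERR line, 2,000 cells/well; 18 h compound exposure at 37 C, luminescence after One-Glo.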

Measured: Potency

Cc1sc2ccccc2c1CC1=NCCN1
inactive: all assays above
